Records with an inconclusive call do not appear. Entries that show only a call come without a potency. Calls of active or inactive are those of the source. Calls come from the whole dose curve; as a rule, active = well fitted inhibition curve with a large enough effect; inconclusive = small, poorly fitted or top-dose-only effect, or effect the other way; inactive = no such curve, though single readings can be large or run the other way.
Assay: Concentration response confirmation VP16 counterscreen for inhibitors of ROR gamma transcriptional activity; note: nearly all actives have a fitted effect of over 70% in size
Details: Drosophila S2 Gal4-VP16 UAS-luciferase, luminescence, 20 h; series mostly up to 46.1 µM
Procedure, shortened: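 Drosophila Schneider cells stably carrying Gal4-VP16 under metallothionein promoter plus UAS-Photinus luciferase. Compound preincubated 1 hr, then 700 uM copper sulfate induction for 20 hr at ambient temperature; luminescence read.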
Potency is the fitted concentration of half-maximal effect.

Row | Structure (SMILES) | Potency
1 | S=c1[nH]nc(-c2ccc(Cl)cc2Cl)n1-c1ccc2c(c1)OCCO2 | inactive
2 | O=C(NC(=S)Nc1nc(-c2ccc(Br)cc2)cs1)c1cccnc1 | inactive
3 | COc1cc(C(=O)NC2CC(C)(C)Cc3c2cnn3-c2ccccc2)cc(OC)c1OC (stereo not drawn) | inactive
4 | c1csc(CCNc2ncnc3sc4c(c23)CCC4)c1 | 25 µM (active)
5 | Cc1ccc(C(=O)O/N=C/c2ccc(N(C)C)cc2)cc1 | inactive
6 | CC(=O)c1cnc2nc(C(F)(F)F)nn2c1C | inactive
7 | CCN1C(=O)/C(=C/c2ccc(N3CCCC3)cc2)NC1=S | 9.96 µM (active)
8 | Cc1ccccc1C(=O)OC1OC(=O)C(Cl)=C1Nc1ccccc1 (stereo not drawn) | inactive
9 | O=C(CCCOc1ccccc1)Nc1nc2ccccc2[nH]1 | inactive
10 | COC(=O)Cn1c(CN2CCc3ccccc3C2)nc2c1c(=O)n(C)c(=O)n2C | 6.28 µM (active)
11 | COc1ccc(C(=O)Nc2cc(-c3ccc(C)cc3)no2)cc1 | inactive
12 | Cc1ccccc1NC(=O)CCN1CCN(C)CC1 | inactive
13 | CCN(CC)c1ccc2cc(-c3nc4ccccc4[nH]3)c(=O)oc2c1 | 9.96 µM (active)
14 | Cc1ccc(NC(=O)CCN2CCN(C)CC2)cc1 | inactive
15 | CCCCn1c(CN2CCN(c3ccccc3)CC2)nc2c1c(=O)n(C)c(=O)n2C | 8.88 µM (active)
16 | Cc1ccc(NC2=C(Cl)C(=O)OC2OC(=O)c2ccco2)cc1 (stereo not drawn) | inactive
17 | CC(C)(C)S(=O)(=O)c1cnc2c(-c3ccc(F)cc3)cnn2c1N | 12.5 µM (active)
18 | COc1ccc(C(=O)Nc2ccc(NC(=O)c3cccs3)cn2)cc1 | inactive

Reference: PubChem BioAssay AID2763 (National Center for Advancing Translational Sciences (NCATS), 2010)
